The results in this text go back to PubChem BioAssay AID623868 (Vanderbilt High Throughput Screening Facility, 2012).

Out of some 2,100 compounds screened, about 760 (36%) were called active. Only a sample is shown. Unmarked numbers belong to inactive results.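 Rule for the calls: active = thallium-flux fluorescence traces judged by eye to show enhanced or reduced glutamate response, manual score 1 or -1, so both directions (some results past the limit were not filed as active); inactive = the rest, including fluorescent or raised-baseline compounds.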

The test in a line: thallium influx changes without GIRK channels – cell-based, HEK-293 rmGlu8, no GIRK, thallium flux, counter-screen for GIRK activator project, confirmation (AID 623868).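 Note: extra codes mark interference with 3 for fluorescent and 4 for baseline rise.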 To be noted: thallium flux fluorescence, at 10 µM, actives lie on both sides, codes: 1 enhancer, -1 blocker, 0 none, thallium stimulus containing EC20 glutamate. (In general: Counterscreens check selectivity or assay interference.)
As for `N#CCCn1nc(-c2ccc(Cl)cc2)cc1Nc1ccccc1NC(=O)C(F)(F)F`, the manual score was 0.

For `CCOC(=O)c1c(NC(=S)NCCc2ccccc2)sc2c1CC(C(C)C)OC2` (stereo not given), the manual score was 0.

Consider `CCCCN(Cc1ccccc1)S(=O)(=O)c1ccc2[nH]c(=O)oc2c1`, for which the manual score is 0.

For `N#CCSc1nc2ccc(N3CCOCC3)cc2c(=O)n1CCc1ccccc1`, the manual score is 0.

In the case of `O=C(Nc1cccc(-c2nnc(-c3ccccc3)o2)c1)C1CCCO1` (stereo not given), the manual score was 0.

Regarding `O=C(Oc1c(Cl)cc(Cl)c2cccnc12)c1ccco1`, the manual score was 1 (active).

On to `COc1cc(OC)cc(-c2nnc(Nc3nc4c(F)cccc4s3)o2)c1`, for which the manual score was 1 (active).

For `COc1cccc(NC(=O)Cn2nnc(C(=O)Nc3ccccc3)c2N)c1`, the manual score was 0.

Regarding `CCOC(=O)c1cc2n(c1N)-c1ccccc1C2=O`, the manual score is 3.

In the case of `Cc1ccc(C)c(NC(=S)NNC(=O)c2csc(C(C)C)c2)c1`, the manual score was 1 (active).

On to `O=c1[nH]c(NCCO)nc2c1C1(CCCCC1)Cc1ccccc1-2`, for which the manual score was 0.

For `COC(=O)c1ccc(N2C(=O)CC(Sc3n[nH]c(C)n3)C2=O)cc1` (stereo not given), the manual score was 0.

Turning to `c1cn(CC2(Cn3ccnc3)COC2)cn1`, the manual score was 0.

With `CCN(CC)CCn1c(NC(=O)c2ccc(Cl)cc2)nc2ccccc21`, the manual score is 0.

Turning to `CCOC(=O)c1c(NS(=O)(=O)c2cccc(OC)c2)sc2c1CCC2`, the manual score was 1 (active).

On to `COc1ccccc1NC(=O)COc1ccc(C(F)(F)F)cc1[N+](=O)[O-]`, for which the manual score is 0.

As to `CC1=NN(c2ccccc2)C(=O)C1C(=O)c1ccc(Cl)cc1` (stereo not given), the manual score was 1 (active).

Regarding `COc1ccccc1NC(=O)c1cc(C(=O)Nc2ccccc2OC)cc(N2C(=O)CCC2=O)c1`, the manual score is 0.

Take `CC(Oc1ccc(Cl)cc1)C(=O)N/N=C/c1ccsc1` (stereo not given): the manual score was 0.

In the case of `Fc1ccccc1/C=N/NC(=S)Nc1ccc(Cl)cc1Cl`, the manual score was 0.

As to `CC(C)CC(NS(=O)(=O)c1ccc2c(c1)oc(=O)n2C)C(=O)NC1CCCc2ccccc21` (stereo not given), the manual score is 0.

For `CCn1c(SCC(=O)c2cc(C)n(CC3CCCO3)c2C)nc2ccccc21` (stereo not given), the manual score is 0.

Turning to `Cc1cccc(C(=O)NC(=S)Nc2ccccc2C(F)(F)F)c1`, the manual score was 1 (active).

Turning to `CCC1Oc2ccc(C)cc2N(CC(=O)N(Cc2ccc(C)o2)C2CCCC2)C1=O` (stereo not given), the manual score is 0.

As for `Cc1ccc(C(=O)CC(=O)COc2ccc(Cl)cc2)cc1`, the manual score is 0.

With `Cc1ccc(NC(=O)COC(=O)CCC(=O)c2ccc(Cl)cc2)cc1S(=O)(=O)N(C)C`, the manual score is 0.

As to `Cc1cc(=O)n2[nH]c(C)c(-c3ccccc3)c2n1`, the manual score is -0.5.

For `S=c1[nH]nc(-c2cc3ccccc3o2)n1Cc1ccccc1`, the manual score is 1 (active).

Take `Cc1cccc(OCC(=O)Nc2ccccc2N2CCN(C(=O)C(C)C)CC2)c1C`: the manual score is -1 (active).

Regarding `CCCCSc1nc(N)c(NC(=O)c2ccco2)c(=O)[nH]1`, the manual score is 0.
